Results as given in PubChem BioAssay (NCATS).
Where “and” joins values, the source holds several entries; their conditions need not be identical. Equal entries are not always repeated.

Molecular target: Cytochrome P450 3A4 (Homo sapiens) (UniProt P08684)
Test: qHTS Assay for Activators of Cytochrome P450 3A4 (AID 885); note: nearly all actives have a fitted effect of over 65% in size
Settings: recombinant CYP3A4, Luciferin-PPXE luminescence, 60 min; series mostly up to 57.1 µM; activity change, positive = activation: at the top concentration; active = well fitted activation curve with a large enough effect; inconclusive = small, poorly fitted or top-dose-only effect; inactive = no such curve, though single readings can be large or run the other way
Method in brief: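 Quantitative HTS format: compounds preincubated with 20nM human CYP3A4 and Luciferin-PPXE substrate at KM, reaction started by NADPH regeneration, stopped after 60 min, luciferase luminescence read 20 min later.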

Cytochrome P450 3A4 (Homo sapiens), sequence (P08684 whole entry, looked up): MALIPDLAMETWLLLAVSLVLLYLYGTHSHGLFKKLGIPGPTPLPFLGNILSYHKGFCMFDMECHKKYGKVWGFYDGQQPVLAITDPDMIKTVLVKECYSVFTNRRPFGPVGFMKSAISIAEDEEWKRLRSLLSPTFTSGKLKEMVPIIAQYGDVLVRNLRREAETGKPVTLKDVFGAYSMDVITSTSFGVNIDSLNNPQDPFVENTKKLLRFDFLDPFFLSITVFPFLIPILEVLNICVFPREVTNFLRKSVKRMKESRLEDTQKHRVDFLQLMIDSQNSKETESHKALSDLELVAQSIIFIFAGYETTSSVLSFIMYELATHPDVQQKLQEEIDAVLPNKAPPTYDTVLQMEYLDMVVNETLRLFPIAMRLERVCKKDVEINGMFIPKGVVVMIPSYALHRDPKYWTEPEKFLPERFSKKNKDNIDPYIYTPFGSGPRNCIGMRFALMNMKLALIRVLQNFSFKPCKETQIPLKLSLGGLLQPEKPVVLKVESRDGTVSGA

Activity change, positive = activation, inactive:
CC[C@@H](c1ccccc1)n1c(=O)n2n(c1=O)[C@H]1[C@H](O)[C@H]3O[C@@H]3/C(=N/OCc3ccccc3)[C@@H]1CC2 -33.4% [at 11.4 µM]
C#CCCCO/N=C1/[C@H]2O[C@@H]2[C@@H](O)[C@H]2[C@H]1CCn1c(=O)n([C@@H](CC)c3ccccc3)c(=O)n12 -55.5% [at 11.4 µM]
CO[C@H]1COC(=O)[C@@H](C)COC(=O)[C@@H](Cc2ccccc2)NC(=O)C/C=C\[C@H]1C -36.8% [at 11.4 µM]
CO[C@H]1COC(=O)C/C=C\[C@H](C)[C@H](OC)COC(=O)[C@@H](C)COC(=O)C/C=C\[C@@H]1C -30.8% [at 11.4 µM] and -38.4% [at 11.4 µM]
O=C1[C@H]2O[C@@H]2[C@@H](O)[C@H]2[C@H]1CCn1c(=O)n(Cc3cc4c(cc3Cl)OCO4)c(=O)n12 -36.7% [at 11.4 µM]
COc1ccc(O[C@H]2C=C[C@@H](c3ccccc3)O[C@H]2CO/N=C(/C)CCC(=O)OC[C@@H]2O[C@H](C#Cc3ccccc3)C=C[C@@H]2Oc2ccc(C)cc2)cc1 -52.7% [at 11.4 µM]
C[C@@H]1C=C[C@](Cc2ccccc2)(C(=O)NCCCNc2ncc(C(F)(F)F)cc2Cl)N1C(=O)c1ccccc1 -50.9%
COc1ccc(COC(=O)N/N=C2/C[C@@H](O)[C@@H](O)[C@@H]3[C@@H]4C(=O)N([C@@H](C)c5ccccc5)C(=O)[C@H]4CC[C@@H]23)cc1 -39.8% [at 11.4 µM]
COC(=O)c1cccc(C23CC4(C2)[C@H](CN(C)[C@@H]4c2ccccc2)C3c2ccc(Cl)nc2)c1 (some centres undefined) -51.4%
COC(=O)c1cccc(C23CC4(C2)[C@H](CN(Cc2ccc(-c5ccccc5)cc2)[C@@H]4c2ccccc2)C3c2ccc(C(F)(F)F)cc2)c1 (some centres undefined) -49.9%
CCOC(=O)N/N=C1/C[C@@H](O)[C@@H](O)[C@@H]2[C@@H]3C(=O)N(Cc4ccc5c(c4)OCO5)C(=O)[C@H]3CC[C@H]12 -58.6% [at 11.4 µM]
COc1ccc(COC(=O)N/N=C2/C[C@@H](O)[C@@H](O)[C@@H]3[C@@H]4C(=O)N(C(C)(C)C)C(=O)[C@H]4CC[C@H]23)cc1 -30.7% [at 11.4 µM]
N#Cc1ccc(C23CC4(C2)[C@H](CN(P(=O)(c2ccccc2)c2ccccc2)[C@@H]4c2ccccc2)C3c2ccc(Cl)nc2)cc1 (some centres undefined) -56.6%
CO[C@@H]1COC(=O)[C@H]2CCCN2C(=O)[C@@H](C)COC(=O)[C@H](COCc2ccccc2)NC(=O)C/C=C\[C@H]1C -38.2% [at 11.4 µM]
CO[C@H]1COC(=O)[C@H](C)COC(=O)C/C=C\[C@@H](C)[C@H](OC)COC(=O)C/C=C\[C@@H]1C -51.9% [at 11.4 µM]
COC(=O)[C@@H]1C[C@@H]2CC[C@@H](O)C[C@@H]2N1Cc1ccc(N2CCOCC2)cc1 -34.3%
COC(=O)[C@@H]1C[C@H]2CC[C@H](O)C[C@H]2N1Cc1ccc(-c2ccccc2)cc1 -46.3%
COC(=O)[C@@H]1CC[C@H](C)[C@@H](c2ccc(C)cc2)N1C(=O)c1ccc(/C=N\O[C@@H](C)CN2CCCCc3nc(C)c(C)cc32)cc1 -36.1% [at 11.4 µM]
CC(=O)OC[C@@H]1O[C@H](CCO/N=C(\C)CCN2CCc3nc(-c4ccccc4)c(-c4ccccc4)cc3C2)C=C[C@@H]1OC(C)=O -47.2% [at 11.4 µM]
O=C1CCCC=C1[C@@H](O)COCc1ccccc1 -31.3% [at 11.4 µM]
CCCC[C@@H]1CN2[C@H](c3ccc(Br)cc3)[C@@H](C)CC[C@H]2C(=O)O1 -59.6% [at 11.4 µM]
C/C(CCN1CCc2nc(-c3ccccc3)c(-c3ccccc3)cc2C1)=N\OC[C@@H](O)[C@@H]1O[C@@H]2OC(C)(C)O[C@@H]2[C@H]1O -41.3% [at 11.4 µM]
FC(F)(F)c1ccc(CN2C[C@@H]3C(c4ccc(C(F)(F)F)cc4)C4(c5cccnc5)CC3(C4)[C@H]2c2ccccc2)cc1 (some centres undefined) -52.7%
Cc1ccc(S(=O)(=O)N[C@H]2COC(=O)[C@H](C)COC(=O)[C@H](C)NC(=O)C/C=C\[C@H]2C)cc1 -41.3% [at 11.4 µM]
